Results published in the supplement of paper PMC10037445.
The full ranking holds about 2,900 compounds; the median of “NF-kB SEAP reporter activity, fold change vs agonist alone” is about 0.99, and the highest 2% start at about 2.6. The list comes from a sample in which the highest values are over-represented; it also holds similar structures and randomly drawn compounds.

Key:
[1] = test system: RAW-Dual; assay: NF-kB SEAP reporter activity, fold change vs agonist alone; cytotoxicity flag (confluency mask): not cytotoxic; higher = enhanced NF-kB activity
In short: (§1)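 Reporter activity is given as fold change relative to agonist-alone wells. To measure it, 50 nL of library stock was pin-tooled onto RAW-Dual macrophages (50,000 cells/well, DMEM, 384-well plates), a PRR agonist followed 1 h later, and cells stayed at 37 °C, 5% CO2. Twenty hours on, supernatant was assayed for IRF (QuantiLuc luminescence) and NF-κB (QuantiBlue, 620 nm absorbance), and wells under 70% of agonist-control IncuCyte confluency in both mask sets were marked cytotoxic.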

[2] = test system: RAW-Dual; assay: NF-kB SEAP reporter activity, fold change vs agonist alone; higher = enhanced NF-kB activity
In short: as §1

[3] = test system: RAW-Dual; assay: NF-kB SEAP reporter activity, fold change vs agonist alone; cytotoxicity flag (confluency mask): cytotoxic (confluency <70% of control); higher = enhanced NF-kB activity
In short: as §1

[4] = agonist: ODN 1826 (TLR9) 0.5 ug/mL
[5] = agonist: Pam2CSK4 (TLR2/6) 0.1 ug/mL
[6] = agonist: Pam3CSK4 (TLR2/1) 0.1 ug/mL
[7] = library stock concentration (final ~1000-fold dilution): 10 mM, cytotoxicity flag (confluency mask): not cytotoxic, agonist: Imiquimod (TLR7) […]
[8] = library stock concentration (final ~1000-fold dilution): 10 mM, cytotoxicity flag (confluency mask): not cytotoxic, agonist: MPLA (TLR4) […]
[9] = library stock concentration (final ~1000-fold dilution): 10 mM, cytotoxicity flag (confluency mask): cytotoxic (confluency <70% of control), agonist: Imiquimod (TLR7) […]
[10] = library stock concentration (final ~1000-fold dilution): 10 mM, cytotoxicity flag (confluency mask): cytotoxic (confluency <70% of control), agonist: MPLA (TLR4) […]
[11] = library stock concentration (final ~1000-fold dilution): 2 mM, cytotoxicity flag (confluency mask): not cytotoxic, agonist: Imiquimod (TLR7) […]
[12] = library stock concentration (final ~1000-fold dilution): 2 mM, cytotoxicity flag (confluency mask): not cytotoxic, agonist: MPLA (TLR4) […]

## CCn1cc(-c2ccnc3[nH]c(-c4cccc(CN(C)C)c4)cc23)c(-c2ccc(NC(=O)N(C)C)cc2)n1 (library stock concentration (final ~1000-fold dilution): 10 mM)
[1]; agonist: LPS (TLR4) 0.1 ug/mL
  NF-kB SEAP reporter activity: 6.43
[1]; [4]
  NF-kB SEAP reporter activity: 0.432
[1]; [5]
  NF-kB SEAP reporter activity: 1.83
[1]; [6]
  NF-kB SEAP reporter activity: 3.76

## CN(C)C(=O)Nc1cccc(-c2ccc(N(C)C)cc2)c1 (library stock concentration (final ~1000-fold dilution): 10 mM)
[1]; agonist: LPS (TLR4) 0.1 ug/mL
  NF-kB SEAP reporter activity: 1.52
[1]; [4]
  NF-kB SEAP reporter activity: 1.08
[1]; [5]
  NF-kB SEAP reporter activity: 0.914
[1]; [6]
  NF-kB SEAP reporter activity: 1.01

## CN(C)C(=O)Nc1cccc(-c2ccc(N(C)C)cc2)c1
[2]; [7]
  NF-kB SEAP reporter activity: 0.998
[2]; [8]
  NF-kB SEAP reporter activity: 0.985

## CCn1cc(-c2ccnc3[nH]c(-c4cccc(CN(C)C)c4)cc23)c(-c2ccc(NC(=O)N(C)C)cc2)n1
[2]; [7]
  NF-kB SEAP reporter activity: 3.13
[2]; [8]
  NF-kB SEAP reporter activity: 2.67

## CS(=O)(=O)O.O=C(Nc1cccc(Cl)c1)Nc1ncc(CCNc2ncnc3ccsc23)s1
[2]; [9]
  NF-kB SEAP reporter activity: 0.503
[2]; [10]
  NF-kB SEAP reporter activity: 0.512

## CS(=O)(=O)O.O=C(Nc1cccc(Cl)c1)Nc1ncc(CCNc2ncnc3ccsc23)s1 (library stock concentration (final ~1000-fold dilution): 10 mM)
[3]; agonist: LPS (TLR4) 0.1 ug/mL
  NF-kB SEAP reporter activity: 1
[3]; [4]
  NF-kB SEAP reporter activity: 0.54
[3]; [5]
  NF-kB SEAP reporter activity: 0.153
[3]; [6]
  NF-kB SEAP reporter activity: 0.292

## CCCCCCOc1cc(C)c(O)c(C)c1C (library stock concentration (final ~1000-fold dilution): 10 mM)
[3]; agonist: LPS (TLR4) 0.1 ug/mL
  NF-kB SEAP reporter activity: 0.406
[3]; [4]
  NF-kB SEAP reporter activity: 0.234
[3]; [5]
  NF-kB SEAP reporter activity: 0.154
[3]; [6]
  NF-kB SEAP reporter activity: 0.209

## CCCCCCOc1cc(C)c(O)c(C)c1C
[2]; [9]
  NF-kB SEAP reporter activity: 0.313
[2]; [10]
  NF-kB SEAP reporter activity: 1.36

## O=C(NC(C1CC1)C(F)(F)F)c1cc(-c2cnn3cc(-c4ccc(F)cc4)cnc23)cs1 (stereo unspecified)
[2]; [7]
  NF-kB SEAP reporter activity: 1.28
[2]; [8]
  NF-kB SEAP reporter activity: 1.98

## Cl.Cl.c1cc(-c2cnn3cc(-c4ccc(OCCN5CCCCC5)cc4)cnc23)ccn1
[2]; library stock concentration (final ~1000-fold dilution): 10 mM water, cytotoxicity flag (confluency mask): not cytotoxic, agonist: Imiquimod (TLR7) […]
  NF-kB SEAP reporter activity: 0.944
[2]; library stock concentration (final ~1000-fold dilution): 10 mM water, cytotoxicity flag (confluency mask): not cytotoxic, agonist: MPLA (TLR4) […]
  NF-kB SEAP reporter activity: 1.2

## c1cc(-c2cnn3cc(-c4ccc(OCCN5CCCCC5)cc4)cnc23)ccn1 (library stock concentration (final ~1000-fold dilution): 2 mM)
[1]; agonist: LPS (TLR4) 0.1 ug/mL
  NF-kB SEAP reporter activity: 1.38
[1]; [4]
  NF-kB SEAP reporter activity: 0.365
[1]; [5]
  NF-kB SEAP reporter activity: 1.32
[1]; [6]
  NF-kB SEAP reporter activity: 1.28

## c1cc(-c2cnn3cc(-c4ccc(OCCN5CCCCC5)cc4)cnc23)ccn1
[2]; [11]
  NF-kB SEAP reporter activity: 0.841
[2]; [12]
  NF-kB SEAP reporter activity: 1.08

## O=C(NC(C1CC1)C(F)(F)F)c1cc(-c2cnn3cc(-c4ccc(F)cc4)cnc23)cs1 (stereo unspecified) (library stock concentration (final ~1000-fold dilution): 10 mM)
[1]; agonist: LPS (TLR4) 0.1 ug/mL
  NF-kB SEAP reporter activity: 2.68
[1]; [4]
  NF-kB SEAP reporter activity: 1.73
[1]; [5]
  NF-kB SEAP reporter activity: 2.46
[1]; [6]
  NF-kB SEAP reporter activity: 3.14

## Cl.Cl.c1cc(-c2cnn3cc(-c4ccc(OCCN5CCCCC5)cc4)cnc23)ccn1 (library stock concentration (final ~1000-fold dilution): 10 mM water)
[1]; agonist: LPS (TLR4) 0.1 ug/mL
  NF-kB SEAP reporter activity: 1.69
[1]; [4]
  NF-kB SEAP reporter activity: 0.252
[1]; [5]
  NF-kB SEAP reporter activity: 1.44
[1]; [6]
  NF-kB SEAP reporter activity: 1.92

## CCC(=C(c1ccccc1)c1ccc(OCCN(C)C)cc1)c1ccccc1
[2]; [9]
  NF-kB SEAP reporter activity: 1.53
[2]; [10]
  NF-kB SEAP reporter activity: 1.52

## CCC(=C(c1ccccc1)c1ccc(OCCN(C)C)cc1)c1ccccc1 (library stock concentration (final ~1000-fold dilution): 10 mM)
[3]; agonist: LPS (TLR4) 0.1 ug/mL
  NF-kB SEAP reporter activity: 0.687
[3]; [4]
  NF-kB SEAP reporter activity: 0.447
[3]; [5]
  NF-kB SEAP reporter activity: 0.398
[3]; [6]
  NF-kB SEAP reporter activity: 0.525

## Cc1ccccc1C(OCCN(C)C)c1ccccc1.Cl (stereo unspecified) (library stock concentration (final ~1000-fold dilution): 10 mM)
[1]; agonist: LPS (TLR4) 0.1 ug/mL
  NF-kB SEAP reporter activity: 1.29
[1]; [4]
  NF-kB SEAP reporter activity: 0.935
[1]; [5]
  NF-kB SEAP reporter activity: 0.934
[1]; [6]
  NF-kB SEAP reporter activity: 0.932

## Cc1ccccc1C(OCCN(C)C)c1ccccc1.Cl (stereo unspecified)
[2]; [7]
  NF-kB SEAP reporter activity: 1.38
[2]; [8]
  NF-kB SEAP reporter activity: 1.13

## CCN(CC)CCCCNc1ncc2cc(-c3cc(OC)cc(OC)c3)c(NC(=O)NC(C)(C)C)nc2n1 (library stock concentration (final ~1000-fold dilution): 10 mM)
[3]; agonist: LPS (TLR4) 0.1 ug/mL
  NF-kB SEAP reporter activity: 0.324
[3]; [4]
  NF-kB SEAP reporter activity: 0.891
[3]; [5]
  NF-kB SEAP reporter activity: 1.72
[3]; [6]
  NF-kB SEAP reporter activity: 1.56

## CNc1ncc2cc(-c3cc(NC(=O)NCCC(C)(C)C)c(F)cc3C)c(C)nc2n1 (library stock concentration (final ~1000-fold dilution): 2 mM)
[1]; agonist: LPS (TLR4) 0.1 ug/mL
  NF-kB SEAP reporter activity: 1.42
[1]; [4]
  NF-kB SEAP reporter activity: 0.533
[1]; [5]
  NF-kB SEAP reporter activity: 0.218
[1]; [6]
  NF-kB SEAP reporter activity: 0.28

## CNc1ncc2cc(-c3cc(NC(=O)NCCC(C)(C)C)c(F)cc3C)c(C)nc2n1
[2]; [11]
  NF-kB SEAP reporter activity: 0.497
[2]; [12]
  NF-kB SEAP reporter activity: 0.918

## COc1cc(OC)cc(-c2cc3cnc(N)nc3nc2NC(=O)NC(C)(C)C)c1
[2]; [7]
  NF-kB SEAP reporter activity: 0.989
[2]; [8]
  NF-kB SEAP reporter activity: 1.1

## COc1cc(OC)cc(-c2cc3cnc(N)nc3nc2NC(=O)NC(C)(C)C)c1 (library stock concentration (final ~1000-fold dilution): 10 mM)
[1]; agonist: LPS (TLR4) 0.1 ug/mL
  NF-kB SEAP reporter activity: 5.36
[1]; [4]
  NF-kB SEAP reporter activity: 1.02
[1]; [5]
  NF-kB SEAP reporter activity: 0.578
[1]; [6]
  NF-kB SEAP reporter activity: 0.747

## CCN(CC)CCCCNc1ncc2cc(-c3cc(OC)cc(OC)c3)c(NC(=O)NC(C)(C)C)nc2n1
[2]; [9]
  NF-kB SEAP reporter activity: 2.8
[2]; [10]
  NF-kB SEAP reporter activity: 2.71

## O=C(NC1(c2ccccc2)CC1)c1c(CN2CCC(N3CCCCC3)CC2)c(-c2cccc(C(F)(F)F)c2)nc2cc(Br)ccc12 (library stock concentration (final ~1000-fold dilution): 10 mM)
[3]; agonist: LPS (TLR4) 0.1 ug/mL
  NF-kB SEAP reporter activity: 2.58
[3]; [4]
  NF-kB SEAP reporter activity: 0.897
[3]; [5]
  NF-kB SEAP reporter activity: 0.896
[3]; [6]
  NF-kB SEAP reporter activity: 1.27

## O=C(NC1(c2ccccc2)CC1)c1c(CN2CCC(N3CCCCC3)CC2)c(-c2cccc(C(F)(F)F)c2)nc2cc(Br)ccc12
[2]; [9]
  NF-kB SEAP reporter activity: 0.916
[2]; [10]
  NF-kB SEAP reporter activity: 1.03

## O=C(c1cccc(Br)c1)N1CCC(N2CCCC2)CC1
[2]; [8]
  NF-kB SEAP reporter activity: 1.09

## O=C(c1cccc(Br)c1)N1CCC(N2CCCC2)CC1 (library stock concentration (final ~1000-fold dilution): 10 mM)
[1]; agonist: LPS (TLR4) 0.1 ug/mL
  NF-kB SEAP reporter activity: 1.39
[1]; [4]
  NF-kB SEAP reporter activity: 0.951
[1]; [5]
  NF-kB SEAP reporter activity: 1.16
[1]; [6]
  NF-kB SEAP reporter activity: 0.966

## CN1C(=O)C(NC(=O)c2n[nH]c(Cc3ccccc3)n2)COc2ccccc21 (stereo unspecified) (library stock concentration (final ~1000-fold dilution): 10 mM)
[1]; agonist: LPS (TLR4) 0.1 ug/mL
  NF-kB SEAP reporter activity: 1.01
[1]; [4]
  NF-kB SEAP reporter activity: 1.59
[1]; [5]
  NF-kB SEAP reporter activity: 1.01
[1]; [6]
  NF-kB SEAP reporter activity: 1.15

## CN1C(=O)C(NC(=O)c2n[nH]c(Cc3ccccc3)n2)COc2ccccc21 (stereo unspecified)
[2]; [7]
  NF-kB SEAP reporter activity: 1.3
[2]; [8]
  NF-kB SEAP reporter activity: 0.971

## CN(C/C=C/C#CC(C)(C)C)Cc1cccc2ccccc12.Cl
[2]; [7]
  NF-kB SEAP reporter activity: 1.56
[2]; [8]
  NF-kB SEAP reporter activity: 2.08

## CN(C/C=C/C#CC(C)(C)C)Cc1cccc2ccccc12
[2]; [7]
  NF-kB SEAP reporter activity: 1.6
[2]; [8]
  NF-kB SEAP reporter activity: 2.02

## CN(C/C=C/C#CC(C)(C)C)Cc1cccc2ccccc12 (library stock concentration (final ~1000-fold dilution): 10 mM)
[1]; agonist: LPS (TLR4) 0.1 ug/mL
  NF-kB SEAP reporter activity: 4.26
[1]; [4]
  NF-kB SEAP reporter activity: 0.849
[1]; [5]
  NF-kB SEAP reporter activity: 0.95
[1]; [6]
  NF-kB SEAP reporter activity: 1.44

## CN(C/C=C/C#CC(C)(C)C)Cc1cccc2ccccc12.Cl (library stock concentration (final ~1000-fold dilution): 10 mM)
[1]; agonist: LPS (TLR4) 0.1 ug/mL
  NF-kB SEAP reporter activity: 3.51
[1]; [4]
  NF-kB SEAP reporter activity: 0.849
[1]; [5]
  NF-kB SEAP reporter activity: 0.948
[1]; [6]
  NF-kB SEAP reporter activity: 1.3
